# Results taken from PubChem BioAssay (NCATS).
# Several values for one entry are separate records, joined by “and”; a condition that tells them apart may be missing. Equal entries are not always repeated. Records with an inconclusive call do not appear. A call without a number means that no potency is given here. A structure can be active in one record and inactive in another. A number with no mark means an inactive call. Activity calls are given as the source filed them. Calls come from the whole dose curve; as a rule, active = well fitted curve in the direction sought with a large enough effect; inconclusive = small, poorly fitted or top-dose-only effect, or another doubt; inactive = no such curve, though single readings can be large; an effect the other way counts as inactive or inconclusive.
# How the values were obtained:
# [1] = test system: CRL-7250; assay: Cytotoxic Profiling of Annotated Libraries Using Quantitative High-Throughput Screening (AID 1296008); settings: Five cell lines viability, CellTiter-Glo ATP luminescence, 48-72 h; max response: hits give low values; note: nearly all actives have a fitted effect of over 60% in size; note: potency is the fitted concentration of half-maximal effect
# Method in brief: (§1)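 Cytotoxicity was measured as CellTiter-Glo ATP luminescence, read after 10 min at room temperature. Compound treatment of the cells lasted 48 or 72 hr at 37 degrees Celsius in a qHTS format.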
# [2] = test system: HEK293; assay: as above; settings: Five cell lines viability, CellTiter-Glo ATP luminescence, 48-72 h; max response: hits give low values
# Method in brief: as §1
# [3] = test system: HaCat; assay: as above; settings: Five cell lines viability, CellTiter-Glo ATP luminescence, 48-72 h; max response: hits give low values
# Method in brief: as §1
# [4] = test system: KB-3-1; assay: as above; settings: Five cell lines viability, CellTiter-Glo ATP luminescence, 48-72 h; max response: hits give low values
# Method in brief: as §1
# [5] = test system: NIH3T3; assay: as above; settings: Five cell lines viability, CellTiter-Glo ATP luminescence, 48-72 h; max response: hits give low values
# Method in brief: as §1
# [6] = test system: CRL-7250; assay: qHTS assay to identify novel small-molecules to repurpose for Merkel cell carcinoma treatment (AID 1296009); settings: MCC and control cell lines, CellTiter-Glo viability, 72 h; at 44.8 µM (top of the series) unless noted; note: nearly all actives have a fitted effect of over 60% in size; note: potency is the fitted concentration of half-maximal effect
# Method in brief: (§2)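 Cell viability measured by CellTiter-Glo following 72 hr compound treatment at 37 degree celsius, with NPC and MIPE libraries tested in 8- and 11-point concentration series.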
# [7] = test system: HACAT; assay: as above; settings: MCC and control cell lines, CellTiter-Glo viability, 72 h; at 44.8 µM (top of the series) unless noted
# Method in brief: as §2
# [8] = test system: MCC-13; assay: as above; settings: MCC and control cell lines, CellTiter-Glo viability, 72 h; series mostly up to 46 µM
# Method in brief: as §2
# [9] = test system: MKL-1; assay: as above; settings: MCC and control cell lines, CellTiter-Glo viability, 72 h; series mostly up to 46 µM
# Method in brief: as §2
# [10] = test system: MKL-2; assay: as above; settings: MCC and control cell lines, CellTiter-Glo viability, 72 h; series mostly up to 46 µM
# Method in brief: as §2
# [11] = test system: UISO; assay: as above; settings: MCC and control cell lines, CellTiter-Glo viability, 72 h; series mostly up to 46 µM
# Method in brief: as §2
# [12] = test system: WaGa; assay: as above; settings: MCC and control cell lines, CellTiter-Glo viability, 72 h; series mostly up to 46 µM
# Method in brief: as §2
# [13] = test system: C33A; assay: Primary qHTS to identify gynecologic anti-cancer compounds using libraries of approved drugs and bioactive compounds (AID 1345084); settings: Gynecologic cancer cell panel viability, ATPlite luminescence, 48 h; series mostly up to 57.5 µM; note: nearly all actives have a fitted effect of over 55% in size
# Method in brief: (§3)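 Cell viability after 48 h drug treatment, ATPlite luminescence readout; five doses.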
# [14] = test system: CASKI; assay: as above; settings: Gynecologic cancer cell panel viability, ATPlite luminescence, 48 h; series mostly up to 57.5 µM
# Method in brief: as §3
# [15] = test system: MCC-26; assay: qHTS assay to identify novel small-molecules to repurpose for Merkel cell carcinoma treatment (AID 1296009); settings: MCC and control cell lines, CellTiter-Glo viability, 72 h; series mostly up to 46 µM; note: nearly all actives have a fitted effect of over 60% in size; note: potency is the fitted concentration of half-maximal effect
# Method in brief: as §2
# [16] = test system: TAB165; assay: qHTS profiling for inhibitors of Plasmodium falciparum proliferation (AID 504749); note: nearly all actives have a fitted effect of over 60% in size; note: potency is the fitted concentration of half-maximal effect; settings: P. falciparum in erythrocytes, SYBR Green DNA, 72 h; series mostly up to 28.7 µM
# Method in brief: (§4)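 In a 72 h erythrocytic culture (37 C, humidified, 5% CO2) at 2.5% hematocrit and 0.3% starting parasitemia, compounds were tested; SYBR Green I in detergent lysis buffer stained parasite DNA overnight.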
# [17] = test system: HEK293T; assay: qHTS assay to identify novel small-molecules to repurpose for Merkel cell carcinoma treatment (AID 1296009); settings: MCC and control cell lines, CellTiter-Glo viability, 72 h; at 44.8 µM (top of the series) unless noted; note: nearly all actives have a fitted effect of over 60% in size; note: potency is the fitted concentration of half-maximal effect
# Method in brief: as §2
# [18] = test system: CAOV3; assay: Primary qHTS to identify gynecologic anti-cancer compounds using libraries of approved drugs and bioactive compounds (AID 1345084); settings: Gynecologic cancer cell panel viability, ATPlite luminescence, 48 h; series mostly up to 57.5 µM; note: nearly all actives have a fitted effect of over 55% in size
# Method in brief: as §3
# [19] = test system: W2; assay: qHTS profiling for inhibitors of Plasmodium falciparum proliferation (AID 504749); note: nearly all actives have a fitted effect of over 60% in size; note: potency is the fitted concentration of half-maximal effect; settings: P. falciparum in erythrocytes, SYBR Green DNA, 72 h; series mostly up to 28.7 µM
# Method in brief: as §4
# [20] = test system: NIH3T3; assay: qHTS assay to identify novel small-molecules to repurpose for Merkel cell carcinoma treatment (AID 1296009); settings: MCC and control cell lines, CellTiter-Glo viability, 72 h; at 44.8 µM (top of the series) unless noted; note: nearly all actives have a fitted effect of over 60% in size; note: potency is the fitted concentration of half-maximal effect
# Method in brief: as §2
smiles,measurement,setting,value
CC(C)N(CCC(C(N)=O)(c1ccccc1)c1ccccn1)C(C)C (stereo not given),max response,[1],-4.51%
same,outcome,[1],inactive
same,max response,[2],-72.3%
same,max response,[3],-27.6%
same,outcome,[3],inactive
same,max response,[4],-6.29% and -10.8%
same,max response,[5],-23.6% and -1.68%
same,outcome,[6],inactive
same,outcome,[7],inactive
same,outcome,[8],inactive
same,Potency,[9],inactive
same,Potency,[10],inactive
same,Potency,[11],inactive
same,Potency,[12],inactive
same,Potency,[13],inactive
same,outcome,[14],inactive
CN1CC[C@]23c4c5ccc(O)c4O[C@H]2[C@@H](O)CC[C@H]3[C@H]1C5,outcome,[1],inactive
same,max response,[2],-12.9%
same,outcome,[3],inactive
same,max response,[4],-2.83%
same,max response,[5],0.466%
same,outcome,[6],inactive [at 92 µM]
same,outcome,[7],inactive [at 92 µM]
same,outcome,[8],inactive
same,Potency,[15],inactive
same,Potency,[9],inactive
same,Potency,[10],inactive
same,Potency,[11],inactive
same,Potency,[12],inactive
same,Potency,[13],inactive
same,outcome,[14],inactive
NC(=O)c1cc([N+](=O)[O-])cc([N+](=O)[O-])c1,Potency,[16],inactive
same,outcome,[1],inactive
same,max response,[2],-2.7%
same,max response,[3],3.87%
same,max response,[4],-1.64%
same,max response,[5],4.48%
same,outcome,[6],inactive
same,outcome,[8],inactive
same,Potency,[9],inactive
same,Potency,[10],inactive
same,Potency,[11],inactive
same,Potency,[12],inactive
same,Potency,[13],inactive
same,outcome,[14],inactive
COP(=S)(OC)Oc1cc(Cl)c(Cl)cc1Cl,max response,[1],-8.37%
same,max response,[2],1.74%
same,max response,[3],4.52%
same,Potency,[4],0.146 µM (active)
same,max response,[4],-14.4%
same,max response,[5],-6.48%
same,outcome,[8],inactive
same,Potency,[15],inactive
same,Potency,[9],inactive
same,Potency,[11],inactive
same,Potency,[12],inactive
same,Potency,[13],inactive
same,outcome,[14],inactive
O=C1c2ccccc2C(=O)C1C(=O)C(c1ccccc1)c1ccccc1,Potency,[16],inactive
same,max response,[1],3.94%
same,outcome,[2],inactive
same,outcome,[3],inactive
same,max response,[4],-7.07%
same,max response,[5],-11%
same,outcome,[7],inactive
same,outcome,[17],inactive
same,outcome,[8],inactive
same,Potency,[15],inactive
same,Potency,[11],inactive
same,Potency,[12],23.7 µM (active)
same,Potency,[13],inactive
same,outcome,[18],inactive
same,outcome,[14],inactive
CN1C(=O)CCS(=O)(=O)C1c1ccc(Cl)cc1 (stereo not given),Potency,[16],inactive
same,max response,[1],-0.906% and -1.81%
same,max response,[2],-9.62%
same,outcome,[2],inactive
same,outcome,[3],inactive
same,max response,[4],-6.09% and -6.07%
same,max response,[5],2.05% and -20.3%
same,outcome,[7],inactive
same,outcome,[17],inactive
same,outcome,[8],inactive
same,Potency,[15],inactive
same,Potency,[9],inactive
same,Potency,[10],inactive
same,Potency,[11],inactive
same,Potency,[12],inactive
same,Potency,[13],inactive
same,outcome,[14],inactive
O=C1OC(c2ccc(O)c(S(=O)(=O)O)c2)(c2ccc(O)c(S(=O)(=O)O)c2)c2c(Br)c(Br)c(Br)c(Br)c21,Potency,[16],inactive
same,Potency,[19],inactive
same,max response,[1],-1.01%
same,outcome,[2],inactive
same,outcome,[3],inactive
same,max response,[4],10.3%
same,outcome,[5],inactive
same,outcome,[7],inactive
same,outcome,[17],inactive
same,outcome,[8],inactive
same,Potency,[9],inactive
same,Potency,[10],inactive
same,outcome,[20],inactive
same,Potency,[11],inactive
same,Potency,[12],inactive
same,Potency,[13],inactive
same,outcome,[14],inactive
O=c1[nH]oc2c1CCNC2,Potency,[16],inactive
same,Potency,[19],inactive
same,max response,[1],-16.5%
same,max response,[2],-2.62%
same,outcome,[3],inactive
same,max response,[4],-7.07%
same,max response,[5],-9.67%
same,outcome,[7],inactive
same,outcome,[8],inactive
same,Potency,[15],inactive
same,Potency,[9],inactive
same,Potency,[10],inactive
same,Potency,[11],inactive
same,Potency,[12],inactive
same,Potency,[13],inactive
same,outcome,[18],inactive
same,outcome,[14],inactive
Nc1ccccc1,max response,[1],-1.03%
same,outcome,[2],inactive
same,outcome,[3],inactive
same,max response,[4],-12%
same,max response,[5],-0.773%
same,outcome,[7],inactive
same,outcome,[17],inactive
same,outcome,[8],inactive
same,Potency,[15],inactive
same,Potency,[9],inactive
same,Potency,[10],inactive
same,Potency,[11],inactive
same,Potency,[12],inactive
same,Potency,[13],inactive
same,outcome,[18],inactive
same,outcome,[14],inactive
CC(C)(C)NCC(O)c1cc(Cl)c(N)c(C(F)(F)F)c1 (stereo not given),Potency,[16],7.94 µM (active)
same,Potency,[19],5.36 µM (active)
same,outcome,[1],inactive
same,outcome,[2],inactive
same,max response,[3],-13.5%
same,max response,[4],5.51%
same,outcome,[5],inactive
same,outcome,[6],inactive
same,outcome,[17],inactive
same,outcome,[8],inactive
same,Potency,[15],inactive
same,Potency,[9],inactive
same,Potency,[10],inactive
same,outcome,[20],inactive
same,Potency,[11],inactive
same,Potency,[12],inactive
same,Potency,[13],inactive
same,outcome,[14],inactive
c1ccc(CN2CCNCC2)cc1,max response,[1],3.96%
same,max response,[2],-21.3%
same,outcome,[3],inactive
same,max response,[4],-8.52%
same,max response,[5],-5.38%
same,outcome,[7],inactive [at 155 µM]
same,outcome,[8],inactive
same,Potency,[15],inactive
same,Potency,[9],inactive
same,Potency,[10],inactive
same,Potency,[11],inactive
same,Potency,[12],inactive
same,Potency,[13],inactive
same,outcome,[18],inactive
same,outcome,[14],inactive
COc1ccc2c3c1O[C@H]1[C@H](O)CC[C@H]4[C@@H](C2)N(C)CC[C@@]341,outcome,[1],inactive
same,max response,[2],-4.59%
same,outcome,[3],inactive
same,max response,[4],-6.57%
same,outcome,[5],inactive
same,outcome,[6],inactive [at 92 µM]
same,outcome,[7],inactive [at 92 µM]
same,outcome,[8],inactive
same,Potency,[15],inactive
same,Potency,[10],inactive
same,outcome,[20],inactive [at 92 µM]
same,Potency,[11],inactive
same,Potency,[12],inactive
same,Potency,[13],inactive
same,outcome,[14],inactive
COc1cc(OC)c(OC)cc1C=O,max response,[1],-7.23% and -7.54%
same,max response,[2],-6.96%
same,outcome,[2],inactive
same,max response,[3],-4.25%
same,outcome,[3],inactive
same,max response,[4],-7.6% and -8.54%
same,max response,[5],2.47% and 4.91%
same,outcome,[7],inactive
same,outcome,[17],inactive [at 92 µM]
same,outcome,[8],inactive
same,Potency,[9],inactive
same,Potency,[10],inactive
same,Potency,[11],inactive
same,Potency,[12],inactive
same,Potency,[13],inactive
same,outcome,[18],inactive
same,outcome,[14],inactive
